{"source": "PubChem BioAssay (NCATS)", "note": "Records with an inconclusive call do not appear. Where a call stands in place of a potency, no number is given. Activity calls are given as the source filed them. Calls come from the whole dose curve; as a rule, active = well fitted cell-killing curve with a large enough effect; inconclusive = small, poorly fitted or top-dose-only effect; inactive = flat fitted curve, though single readings scatter. Starred links: 1 amine or outer side, 2 acyl side, 3 side chain; linkers in the order of their positions; H or OH if unused. Positions of bridges follow the written chain, without caps; N, C: chain ends. Non-standard residues stand in square brackets, D forms with d. Residues, ends and D or L forms follow the SMILES beside them. ξ: configuration not given here. *: point of attachment. X3 = C[C@@H](Oc1ccc([C@H](N[*:1])C(=O)[*:2])cc1)[C@]1(/C=C\\C(=O)[*:3])CO1; d(aIle) = CC[C@H](C)[C@@H](N)C(=O)O; X2 = CC(C)[C@@H](O)C(C)C(=O)*; ξNMeF = CNC(Cc1ccccc1)C(=O)O; ξT = CC(O)C(N)C(=O)O; ξS = NC(CO)C(=O)O", "data": [{"assay": "U-118MG Cancer Cell Toxicity qHTS against the NCATS CANVASS Library (AID 1347351); note: potency is the fitted concentration of half-maximal effect", "details": "U-118MG viability, CellTiter-Glo luminescence, 72 h; series mostly up to 38.3 µM", "source_text": "Natural products and their derivatives continue to be wellsprings of nascent therapeutic potential. However, many laboratories have limited resources for biological evaluation, leaving their previously isolated or synthesized compounds largely or completely untested. To address this issue, the Canvass library of natural products was assembled (https://tripod.nih.gov/canvass), in collaboration with academic and industry researchers, for quantitative high-throughput screening (qHTS) across a diverse set of cell-based and biochemical assays. The pure (>85% purity by liquid chromatography/mass spectrometry [LC/MS]) Canvass library of 346 natural products were submitted by 45 academic laboratories and companies around the world. We collected pure natural products to circumvent deconvolution and structure elucidation due to time and resource limitations. The library was formatted into 1536-well plates and evaluated in 50 qHTS (in an 11-pnt concentration series) bioassays with broad scope of disease-relevant mechanisms. The resulting data set from 50 different assays was then systematically analyzed to identify overall trends and specific natural products with interesting biological activities. Reported herein are the results of each individual qHTS and their corresponding assay protocol. National Center for Advancing Translational Sciences (NCATS), Rockville, MD National Institute of Health (NIH), Bethesda, Maryland\nCancer Cell Toxicity protocol for cell lines COV-362, OV-KATE, OV-SAHO, UWB1.289, UWB1.289-WTBRCA1, HEK-293, HPAF-II, Panc-1005, SW1088, or U-118MG. 1. In a 1536 well, white solid bottom tissue culture plates (Corning 7494), corresponding cells (COV-362, OV-KATE, OV-SAHO, UWB1.289, UWB1.289-WTBRCA1, HEK-293, HPAF-II, Panc-1005, SW1088, or U-118MG) were dispensed in each well at a final concentration of 1000 cells / well (6uL volume) using the Multidrop Combi (Thermo Fisher Scientific) dispenser. 2. The plates were incubated for 4 hours at 37 degrees C/5% CO2/95% Rh. 3. Compounds were pin transferred (~23nL volume) via Wako Pin-tool (Wako Automation, Richmond VA) equipped with a 1536 pin head. The assay plates were treated with compounds in an 11-pnt concentration series with a final concentration range of […] to 85uM. 4. Bortezomib was used as a single dose control (0.5mM column 4, rows 1 - 32) at a final concentration of 1.9uM and as a 16pnt titration (1mM; 1:2 dilution; 16-points; n = 2; column 3, rows 1 - 32) with final concentration range of 0.1nM - 3.8uM. 5. The assay plates were incubated for 72 hours at 37 degrees C/5% CO2/95% Rh. 6. 3uL CellTiter-Glo detection reagent was then added to the plates (columns 2 - 48, rows 1 - 32) and incubated at room temperature for additional 15min. 7. Luminescence signal was acquired via the ViewLux plate reader (PerkinElmer) using a clear filter, 2 second exposure and 2x binning settings.", "values": [{"smiles": "C=C[C@]12C=CCN3CC[C@@]4(c5ccccc5NC(=O)[C@@H]4C1)[C@@H]32", "Potency": "inactive"}, {"smiles": "C[C@]12CCC3[C@@H](CC[C@@H]4C[C@@H](O)CC[C@]34CO)[C@@]1(O)CC[C@@H]2C1=CC(=O)OC1", "note": "(some centres not stated)", "Potency": "841 nM (active)"}, {"smiles": "COC1=C(C2=C(OC)C(=O)c3cc4c(c(O)c3C2=O)C(=O)O[C@H](C)C4)C(=O)c2c(cc3c(c2O)C(=O)O[C@H](C)C3)C1=O", "Potency": "inactive"}, {"smiles": "CC[C@@H]1CN2CCC3(Nc4cccc(OC)c4C3=O)[C@@H]2C[C@@H]1/C(=C\\OC)C(=O)OC", "note": "(some centres not stated)", "Potency": "inactive"}, {"smiles": "CCCC[C@@H](C)/C=C1/CN2CCC[C@H]2[C@@](C)(O)[C@@H]1O", "Potency": "inactive"}, {"smiles": "C[C@]12CC(O)C3[C@@H](CC[C@@H]4C[C@@H](O)CC[C@]34CO)[C@@]1(O)CC[C@@H]2C1=CC(=O)OC1", "note": "(some centres not stated)", "Potency": "2660 nM (active)"}, {"smiles": "CC[C@H](C)[C@H]1NC(=O)[C@@H](NC(=O)C(C)[C@H](O)C(C)C)[C@@H](C)OC(=O)C2COC(=O)CNC(=O)/C=C\\[C@]3(CO3)[C@@H](C)Oc3ccc(cc3)[C@H](NC1=O)C(=O)N(C)C(Cc1ccccc1)C(=O)NC(C(C)O)C(=O)N2", "note": "(some centres not stated) (X2-T[d(aIle)][X3][ξNMeF][ξT][ξS]; ester 1-C; linker 3-6 via G)", "Potency": "inactive"}, {"smiles": "C=CC(C)(C)[C@@]12C[C@H]3C(=O)N/C(=C\\c4cnc[nH]4)C(=O)N3[C@@H]1Nc1ccccc12", "Potency": "inactive"}, {"smiles": "CC(C)CC1C(=O)O[C@H](C(C)C)C(=O)N(C)C(CC(C)C)C(=O)O[C@@H](C(C)C)C(=O)N(C)C(CC(C)C)C(=O)O[C@H](C(C)C)C(=O)N(C)C(CC(C)C)C(=O)O[C@@H](C(C)C)C(=O)N1C", "note": "(some centres not stated)", "Potency": "inactive"}, {"smiles": "COC1C(O)C(C)OC(OC2C(Oc3cccc4c(O)c5c(=O)oc6ccc(C)c7c(=O)oc(c34)c5c67)OC(C)C(O)C2O)C1O", "note": "(configuration not stated)", "Potency": "inactive"}, {"smiles": "C[N+](C)(C)CCc1c[nH]c2ccccc12", "Potency": "inactive"}, {"smiles": "CC[C@]12C=CCN3CC[C@]4(C(=C(C(=O)OC)C1)Nc1ccccc14)[C@@H]32", "Potency": "inactive"}, {"smiles": "C/C=C1/CN2CC[C@]34C(=C(C(=O)OC)[C@H]1C[C@H]23)Nc1ccccc14", "Potency": "inactive"}, {"smiles": "C=C(C)[C@H]1C(=O)c2c3c(cc4c5c(n1c24)[C@@]1(C)[C@@H](CC[C@H]2[C@](C)(/C=C/C=C(\\C)C(=O)O)[C@@H](O)CC[C@@]21C)C5)C1=CC(C)(C)OC(C)(C)[C@H]1[C@@H]3O", "Potency": "18800 nM (active)"}, {"smiles": "C/C=C/[C@@H]1[C@H]2C[C@@H](C)CC[C@@H]2C(C)=C[C@H]1C(=O)c1c(O)c(-c2ccc(O)cc2)c[nH]c1=O", "Potency": "inactive"}, {"smiles": "CCCC[C@@H]1CC[C@H]2CCCC(CCCO)N12", "note": "(some centres not stated)", "Potency": "inactive"}, {"smiles": "C=CC(C)(C)[C@@]12C[C@H]3C(=O)N/C(=C/c4cnc[nH]4)C(=O)N3[C@@H]1Nc1ccccc12", "Potency": "inactive"}, {"smiles": "CC[C@H]1CN2CCc3c([nH]c4cccc(OC)c34)[C@@H]2C[C@@H]1/C(=C\\OC)C(=O)OC", "Potency": "18800 nM (active)"}, {"smiles": "C1=C2CCCN[C@H]2C2CC1[C@H]1CCCCN1C2", "note": "(some centres not stated)", "Potency": "inactive"}, {"smiles": "O[C@H]1C=C[C@@]23CCN(Cc4cc5c(cc42)OCO5)[C@@H]3C1", "Potency": "inactive"}, {"smiles": "CO[C@@]12c3c(C)cc(O)c4c(=O)occ(c34)C(=O)[C@@H]1[C@]13COC(=O)c4c(O)cc(C)c(c41)C(=O)[C@H]2[C@@H]3OC(C)=O", "Potency": "inactive"}, {"smiles": "CO[C@@H](/C=C/CC/C=C/C(=O)O)[C@@H](O)[C@H](C)/C=C(\\C)[C@H](O)[C@H](C)C(=O)CCCC1CC(=O)NC(=O)C1", "Potency": "inactive"}, {"smiles": "CO[C@H]1C[C@H](O[C@H]2[C@@H](O)C[C@H](O[C@H]3CC[C@]4(C=O)[C@H]5CC[C@]6(C)C(C7=CC(=O)OC7)CC[C@]6(O)[C@@H]5CC[C@]4(O)C3)O[C@@H]2C)O[C@H](C)[C@H]1O[C@H]1C[C@@H](OC)[C@@H](O[C@@H]2O[C@H](CO)[C@@H](O)[C@H](O)[C@H]2O)[C@@H](C)O1", "note": "(some centres not stated)", "Potency": "188 nM (active)"}, {"smiles": "C/C=C1/CN2CC[C@@]34c5ccccc5N(C)[C@@H]3[C@@H]2C[C@@H]1[C@H]4C(=O)OC", "Potency": "inactive"}, {"smiles": "CO[C@H]1[C@H](O[C@H]2CC[C@]3(C=O)[C@H]4CC[C@]5(C)[C@@H](C6=CC(=O)OC6)CC[C@]5(O)[C@@H]4CC[C@]3(O)C2)O[C@H](C)[C@H](O)[C@@H]1OC", "Potency": "94.3 nM (active)"}, {"smiles": "CCCCC1CC[C@H]2CCCC(CCC)N12", "note": "(some centres not stated)", "Potency": "inactive"}, {"smiles": "c1ccc2nc3c(cc2c1)[nH]c1ccccc13", "Potency": "inactive"}]}]}
